About 83,000 compounds went through this panel and 20% of them were active in at least one assay; those are over-represented in the sample as a whole.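 48-hour exposure, single concentration, 96-well plates; percent growth endpoint where 0 means no net growth. Active: below 10.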 A number with no mark means an inactive call. The source made the active and inactive calls.

Eight compounds from PubChem BioAssay (NCI) can be followed below.

Assay in all cases: NCI-60 one-dose screen, 48 h (100 = growth as untreated, 0 = no growth, -100 = all killed)
Common to all, as to settings: 10 µM unless noted

For experiment [1], the system named is DU-145 prostate.
Experiment [2] relates to K-562 leukemia.
The test system of experiment [3] is MALME-3M melanoma.
Experiment [4] concerns MDA-MB-231 breast.
Experiment [5] relates to RXF 393 renal.
For experiment [6], the system named is SF-268 CNS.
Experiment [7] has as its system SF-295 CNS.
Experiment [8] relates to SF-539 CNS.
For experiment [9], the system named is UACC-257 melanoma.
In experiment [10] the test system is M14 melanoma.
In experiment [11] the test system is HCT-15 colon.
In experiment [12] the test system is HT29 colon.
In experiment [13] the test system is SNB-75 CNS.
The test system of experiment [14] is SNB-19 CNS.
For experiment [15], the system named is U251 CNS.
The subject of experiment [16] is PC-3 prostate.
Experiment [17] deals with SK-MEL-5 melanoma.
Experiment [18] concerns UACC-62 melanoma.
Experiment [19] relates to LOX IMVI melanoma.
Experiment [20] relates to SK-MEL-28 melanoma.

In the case of `O=C(CSc1nc2c(c(=O)[nH]1)CCCC2)Nc1ccccc1C(=O)O`, the growth is 110% in experiment [1]; 95.8% in experiment [2]; 96.7% in experiment [3]; 109% in [4]; 108% in experiment [5]; 106% in experiment [6]. Further, the growth in experiment [7] was 100%; in experiment [8] it was 97.9%; in [9], 109%; in experiment [10], 108%; in experiment [11], 98.3%; in [12], 105%. Further, the growth in [13] is 125%; in [14], 99.7%; in experiment [15], 103%; in [16], 106%; in experiment [17], 99.3%; in experiment [18] it was 96.1%. Moreover, the growth in experiment [19] was 101%; in experiment [20], 112%.
On to `CN(C)c1nc(NCCNS(=O)(=O)c2ccc(C(=O)/C=C/c3ccccc3)cc2)nc(N2CCOCC2)n1`, for which the growth was 89.6% in experiment [1]; -15.4% (active) in experiment [2]; 99.2% in experiment [3]; 7.26% (active) in [4]; 79% in [5]; 74.6% in [6]. Further, the growth in experiment [7] was 75.6%; in experiment [8] it was 77.1%; in [9], 78.8%; in [10] it was 84.4%; in [11], -45.3% (active); in experiment [12], 3.67% (active). Further, the growth in [13] is 73.2%; in experiment [14], 77%; in [15], 44%; in experiment [16], 59.6%; in experiment [17], 83.5%; in [18], 72.8%. In addition, the growth in experiment [19] was -63.1% (active); in [20] it was 88%.
On to `C=CCSc1nnc(-c2ccc(-c3nc4ccccc4[nH]3)cc2)o1`, for which the growth in experiment [1] is 77.1%; in experiment [2], 46%; in experiment [3] it was 77.4%; in [4], 92.2%; in [5] it was 71.3%; in experiment [6] it was 87.4%. The growth is 76.2% in experiment [7]; 82.2% in [8]; 88.2% in [9]; 73.5% in experiment [10]; 51.3% in experiment [11]; 69.5% in experiment [12]. The growth in experiment [13] was 74%; in [14], 79.7%; in experiment [15], 84%; in [16] it was 57.5%; in experiment [17], 50.6%; in experiment [18], 73.9%. Further, the values for the growth in experiment [19] and in experiment [20] were 73.9% and 85.6%, respectively.
As to `N#C/C(=C/c1ccc([N+](=O)[O-])cc1)c1nnc(NC(=O)c2ccc(-n3c(=O)[nH]c4ccccc4c3=O)cc2)s1`, the growth is 83.1% in experiment [1]; 103% in experiment [2]; 91.6% in experiment [3]; 89.5% in experiment [4]; 87.9% in [5]; 110% in experiment [6]. The growth was 100% in experiment [7]; 93.6% in experiment [8]; 105% in experiment [9]; 120% in [10]; 93.3% in [11]; 110% in experiment [12]. In addition, the growth was 110% in [13]; 87.1% in [14]; 89.5% in [15]; 90.9% in [16]; 99% in experiment [17]; 99.2% in experiment [18]. Moreover, the growth in experiment [19] was 90.5%; in experiment [20], 100%.
With `O=c1ccc(Cn2c(C(F)(F)F)cc3c(Cl)ncnc32)c[nH]1`, the growth in experiment [1] was 86.3%; in experiment [2], 3.37% (active); in [3], 91.4%; in experiment [4], 52.6%; in [5], 86.5%; in experiment [6], -22.9% (active). For the same compound, the growth in experiment [7] is 97.6%; in [8], 87.4%; in experiment [9], 24%; in experiment [10], -51.5% (active); in experiment [11], 0.0667% (active); in [12] it was 78.1%. For the same compound, the growth was 13.1% in experiment [13]; 47.4% in [14]; 98.5% in [15]; 78.4% in experiment [16]; 6.31% (active) in [17]; 19.3% in experiment [18]. In addition, the growth is -61.8% (active) in experiment [19] and 40.8% in experiment [20].
For `CCCCNc1ccc2c3c(cccc13)C(=O)N(c1cccc(-c3nn(-c4ccccc4)cc3-c3nc4ccccc4s3)c1)C2=O`, the growth was 106% in experiment [1]; 89.5% in experiment [2]; 103% in experiment [3]; 99.1% in [4]; 98.5% in [5]; 109% in [6]. The growth in experiment [7] was 104%; in experiment [8], 101%; in experiment [9], 113%; in experiment [10] it was 99.6%; in [11] it was 108%; in experiment [12], 114%. For the same compound, the growth in experiment [13] was 92.8%; in experiment [14], 106%; in experiment [15], 110%; in experiment [16], 87.7%; in experiment [17], 96.3%; in experiment [18] it was 88.3%. The growth is 94.4% in experiment [19] and 101% in experiment [20].
With `O=C1c2cccc3c(N4CCN(Cc5ccccc5)CC4)ccc(c23)C(=O)N1c1cccc(-c2nn(-c3ccccc3)cc2-c2nc3ccccc3s2)c1`, the growth in experiment [1] was 119%; in experiment [2], 97.4%; in [3], 98.5%; in experiment [4], 105%; in experiment [5], 99.8%; in [6], 108%. Moreover, the growth was 107% in experiment [7]; 97% in experiment [8]; 124% in experiment [9]; 97.8% in experiment [10]; 110% in experiment [11]; 115% in [12]. Moreover, the growth in experiment [13] is 84.3%; in experiment [14] it was 103%; in [15], 106%; in experiment [16], 88.1%; in experiment [17], 102%; in experiment [18], 94.6%. For the same compound, the growth in experiment [19] is 97.9%; in [20] it was 106%.
Turning to `Cn1cc(Nc2ncnc(-c3ccc(N4CCCC4)c(C#N)c3)n2)cn1`, the growth in experiment [1] is 66.5%; in experiment [2], 29.8%; in [3] it was 74.8%; in experiment [4], 63.6%; in experiment [5], 50.8%; in [6], 71.9%. Besides, the growth in experiment [7] was 93.2%; in [8], 65.2%; in experiment [9] it was 94%; in experiment [10], 53.5%; in experiment [11], 40.8%; in experiment [12], 74.6%. Further, the growth is 30.8% in [13]; 92.4% in experiment [14]; 94.3% in experiment [15]; 78.8% in [16]; 49% in experiment [17]; 59.4% in experiment [18]. Further, the results for the growth in experiment [19] and in experiment [20] were 48.9% and 88.3%, respectively.
